In PubChem BioAssay AID624381 (The Scripps Research Institute Molecular Screening Center, 2012):
Hit rate of the full screen: of about 2,300 compounds, about 430 (19%) were called active.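 The calls were made as follows: active = mean activation across triplicates above the hit threshold derived in the original primary screen (cut at about 15% in these data); inactive = the rest.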 The list is a sample of the results.

Target: 5-hydroxytryptamine receptor 2A (Mus musculus) (UniProt P35363)
Assay: agonist activity at mouse 5-HT2A receptor – cell-based, luminescence, CHO-K1 PathHunter, triplicate, confirmation (AID 624381)
Conditions: CHO-K1 PathHunter beta-arrestin recruitment, at 7.6 µM, hits give high values, DMSO 0%, 30 µM serotonin 100%

5-hydroxytryptamine receptor 2A (Mus musculus), sequence (P35363 whole entry, looked up): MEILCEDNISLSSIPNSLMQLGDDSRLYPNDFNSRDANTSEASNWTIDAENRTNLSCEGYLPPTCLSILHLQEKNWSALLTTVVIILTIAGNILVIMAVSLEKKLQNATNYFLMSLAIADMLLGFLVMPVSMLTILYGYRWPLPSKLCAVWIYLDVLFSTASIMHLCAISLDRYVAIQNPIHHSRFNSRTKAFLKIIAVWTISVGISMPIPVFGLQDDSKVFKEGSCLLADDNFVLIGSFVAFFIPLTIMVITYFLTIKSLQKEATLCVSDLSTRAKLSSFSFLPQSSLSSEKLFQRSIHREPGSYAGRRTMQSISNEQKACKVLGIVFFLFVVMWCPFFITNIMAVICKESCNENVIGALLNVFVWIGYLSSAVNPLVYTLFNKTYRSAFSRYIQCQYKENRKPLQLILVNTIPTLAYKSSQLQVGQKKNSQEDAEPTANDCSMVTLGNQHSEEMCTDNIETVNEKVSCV

activation, active:
CNCC(O)c1ccc(O)c(O)c1 (stereo not drawn) 136%, O=S(=O)(c1ccc(OCC(O)CN2CCN(c3ccccc3Cl)CC2)cc1)N1CCOCC1 (stereo not drawn) 41.2%, C/C(=N\NC(=S)NC1CCCCC1)c1ccc(C)o1 29.7%, OCC1(Cc2ccccc2)CCN(Cc2cc3ccccc3o2)CC1 81.8%, CCCN(CCc1ccccc1)C1CCc2c(O)cccc2C1 (stereo not drawn) 164%

activation, inactive:
COc1ccc(/C(=N\O)c2nccc3cc(OC)c(OC)cc23)cc1OC -3.02%, COc1ccc(N2CC(C(=O)NCCN3C(=O)S/C(=C\c4cccnc4)C3=O)CC2=O)c(OC)c1 (stereo not drawn) -1.44%, CCOC(=O)c1ccc(NC(=O)Cn2cnc3cc(C)c(C)cc32)cc1 -2.29%, CO/N=C/CC(=O)c1ccc(OC)cc1 -1.94%, CCOC(=O)[C@]12CCCC=C1N(Cc1ccc3c(c1)OCO3)C(=O)[C@H](CC(=O)NCc1cccs1)C2 -3.55%, CCCCNc1c(-c2cccc(Sc3ccc(OC)cc3)c2)nc2ccccn12 5.41%, N/C(=N\S(=O)(=O)c1cc(C(F)(F)F)cc(C(F)(F)F)c1)c1cccs1 -1.99%, COc1ccc2c(Cl)c(-c3nnco3)sc2c1 -2.25%, CC(=O)N1c2ccc(S(=O)(=O)N3CCC(C(=O)NC4CCCCC4C)CC3)cc2CC1C (stereo not drawn) -5.72%, Nc1c(N(Cc2ccco2)C(=O)c2cccc(F)c2)c(=O)[nH]c(=O)n1Cc1ccccc1 -0.68%, CCn1c(SCC(=O)N2CCCC2=O)nc2ccccc21 -2.49%, N#Cc1c(NC(=O)CCCl)sc2c1CCCCC2 0.58%, Cc1cccnc1C(NC(=O)C1CCN(Cc2ccc(Cl)c(Cl)c2)CC1)c1ccc(Cl)cc1 (stereo not drawn) -7.94%, C[C@@H]1ON(C)[C@H]2C[C@H]3c4cc(N5CCN(C)CC5)ccc4CCN3C(=O)[C@@H]12 4.65%, O=C(Cc1ccccc1)n1nc(-c2ccccc2)nc1NCc1ccco1 4.58%, Cc1ccc2nc(-c3ccncc3)cc(C(=O)Nc3ccncc3)c2c1 12.6%, Cc1ccccc1CSCC(=O)NC(=O)NC(C)(C)C -3.39%, Fc1ccc2[nH]c3c(N4CCSCC4)ncnc3c2c1 3.26%, CSc1nsc(SCC(=O)Nc2cc(C(=O)O)ccc2C)n1 1.2%, O=C(Nc1cc(=O)[nH]c2ncnn12)c1ccccc1Cl -5.17%, O=C(O)C1C2C=CC(O2)C1C(=O)NCCc1cccc(Cl)c1 (stereo not drawn) 4.65%, CCOCCCNC(=O)Cc1cc(=O)[nH]c(=O)[nH]1 -1.89%, COC(=O)CC(=O)N1CCN(c2ccc(Cl)c(Cl)c2)CC1 13.8%, O=C(COC(=O)c1cc(S(=O)(=O)N2CCOCC2)ccc1F)NC1CC1 -1.03%, COc1ccccc1Nc1nnc(SC(C)C(=O)NC2CC2)s1 (stereo not drawn) -1.26%, C=C1C(=O)OC2C1CCC(C)=CCCC1(C)OC21 (stereo not drawn) -6.24%, O=C(OCC(=O)N1CCOCC1)c1ccc2ccccc2c1 -4.74%, CCOC(=O)/C=c1\s/c(=C\c2ccccc2OC)c(=O)n1CC(=O)N1CCOCC1 -3.42%, COc1ccc(C(C)=O)cc1COC(=O)Cn1cnc2ccccc2c1=O 2.93%, Cn1c2c(c(=O)n(C)c1=O)C(c1ccc(O)cc1)Nc1ccccc1O2 (stereo not drawn) -3.78%, O=C(Cc1ccsc1)N1CCN(S(=O)(=O)c2cc(C(F)(F)F)cc(C(F)(F)F)c2)CC1 -3.88%, COc1cccc(NC(=O)CSc2nnc(-c3cccnc3)o2)c1 -0.15%, Cc1ccc2c(c1)NCC(C(=O)NC1CCC(C)CC1)O2 (stereo not drawn) -3.96%, O=C1CC(c2cccc(Cl)c2)CC(O)=C1C=Nc1ccccc1 (stereo not drawn) -4.5%, Cc1c(C(=O)NCC2CC2)sc(=O)n1Cc1cccc(F)c1 -3.87%, O=C(NCc1ccco1)c1cccn2c(=O)c3c4c(sc3nc12)CCCC4 -1.08%, Cc1oc2cc(Br)c(O)c(Br)c2c1C(=O)c1ccccc1 -2.71%, CCCC(=O)N=c1sc2cccc(F)c2n1C -2.76%, CCn1cc(C(=O)OCC(=O)Nc2cccc(C)c2)c(=O)c2ccc(C)nc21 -1.9%, O=C(O)c1ccc(S(=O)(=O)N2CCC(Cc3ccccc3)CC2)cc1 -0.19%, Cc1cc(C)n(S(=O)(=O)c2cccc([N+](=O)[O-])c2)n1 -4.03%, Cc1ccc(C(=O)N/C(=C/c2cccs2)C(=O)N2CCCCC2)cc1 -4.44%, COc1ccc(CNC(=O)c2ccc(NS(=O)(=O)c3ccc4[nH]c(=O)[nH]c4c3)cc2)cc1OC -3.98%
